Screening data (PubChem)
In the library only some 3.4% were active in any assay of this set; here they are far more common.
Gli-Sufu antag: blocks Gli-Sufu signaling in a luciferase reporter; AID 588413; inhibition, % at 5 µM; Sufu-KO-LIGHT fibroblasts, Gli luciferase reporter luminescence; 340,000 compounds, 0.74% hits;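 active = inhibition above about 55%, limit read from the data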
GAA850 FXN act: frataxin GAA850 promoter activation; 360,000 compounds, 0.56% hits; HEK293 lucGAA850 FXN promoter luciferase reporter, 24 h; percent of 10 µM SAHA response; activation, % at 6 µM; AID 540364;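 active = activation above the average of all compounds screened plus 3 SD, cutoff fixed separately per campaign, cut at about 7.5% in these data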
Cardio protect: modulators protecting cardiomyocytes from myocardial damage. 360,000 compounds, 0.63% hits. protection from H2O2 cell death, % at 20 µM. AID 588492. H9c2 cardiomyocytes, H2O2 injury protection, ATPLite, 2 h;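 active = compounds giving at least 50% protection of heart cells from peroxide-induced death in the single-dose screen, raw or plate-pattern-corrected value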
COUP-TFII inh: inhibitors of human COUP-TFII (NR2F2) | inhibition, % at 8.6 µM | P24468 | 370,000 compounds, 0.7% hits | HEK293T NGFI-A luciferase reporter, luminescence;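 active = inhibition above a per-plate cutoff, mean inhibition of test wells between control levels plus 3 SD, cut at about 38% in these data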;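 also: cells cotransfected with COUP-TFII expression vector driving the NGFI-A reporter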
Target sequence (P24468 whole entry, looked up): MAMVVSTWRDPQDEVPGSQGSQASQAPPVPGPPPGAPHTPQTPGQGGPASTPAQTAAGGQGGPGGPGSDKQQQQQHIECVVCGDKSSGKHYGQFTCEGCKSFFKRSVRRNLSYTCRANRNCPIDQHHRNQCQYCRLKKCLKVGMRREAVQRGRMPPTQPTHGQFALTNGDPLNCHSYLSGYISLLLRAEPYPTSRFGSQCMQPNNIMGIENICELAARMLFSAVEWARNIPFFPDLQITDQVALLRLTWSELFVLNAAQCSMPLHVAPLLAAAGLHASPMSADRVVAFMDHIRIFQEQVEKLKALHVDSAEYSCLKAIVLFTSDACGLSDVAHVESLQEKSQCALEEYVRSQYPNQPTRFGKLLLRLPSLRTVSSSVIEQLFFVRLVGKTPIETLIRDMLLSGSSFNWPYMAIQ
SMARCA2 act: increases SMARCA2 function in MMTV reporter cells; activation, % at 9.1 µM; AID 652017; MG213 cells, MMTV-luciferase reporter, dexamethasone, overnight; 370,000 compounds, 1% hits; in the data active = activation above about 7.8%
GalR3 antagonist: human GalR3 antagonism | O60755 | HEK293 GalR3-CNG cAMP membrane potential fluorescence; galR3 body fused to GalR1 C-terminus | inhibition, % at 3 µM | 360,000 compounds, 0.44% hits | AID 651719;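 active = inhibition above the screen-wide average plus 3 SD, cut at about 13% in these data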;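 also: forskolin and galanin both at EC90 stimulate the cells; cAMP rise reported by CNG channel membrane potential dye signal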
SMARCA2 conf: confirmation of SMARCA2 (BRM) function activators; shares compounds with SMARCA2 act; MG213 cells, MMTV-luciferase with dexamethasone, luminescence, overnight; MG213 cells expressing E1A, Rb sequestered; DMSO wells 0%, reference activator 100%; activation, % at 9.1 µM; 3,500 compounds, 30% hits; AID 652260;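 active = activation above its plate's cutoff, the mean activation of tested wells plus 3 SD, cut at about 7.9% in these data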
VP16 Luc act: counter-screen for SMARCA2 activators: GAL4-VP16 luciferase reporter activation; shares compounds with SMARCA2 act; HEK293 GAL4-VP16 pG5luc reporter, luciferase luminescence; scaled: DMSO wells 0%, SAHA wells 100%; activation, % at 9.1 µM; 3,500 compounds, 41% hits;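 active = activation above the solvent-only control well mean plus 3 SD, averaged across control plates, cut at about 5.2% in these data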
Hits are given with their value; – = inactive; · = no result shown.

SMILES	Gli-Sufu antag	GAA850 FXN act	Cardio protect	COUP-TFII inh	SMARCA2 act	GalR3 antagonist	SMARCA2 conf	VP16 Luc act
Cc1cc(NC(=O)CSc2nnnn2-c2cc(Cl)ccc2C)no1	–	–	–	–	8.1	–	–	–
C[C@H]1C[C@H]2[C@@H]3CCC4=CC(=O)C=C[C@]4(C)[C@@]3(Cl)[C@@H](O)C[C@]2(C)[C@@]1(O)C(=O)CO	–	–	–	–	–	–	·	·
COc1ccc(Nc2nc3cc(-c4ccccc4C)sc3c(=O)n2C)cc1OC	·	–	–	–	–	–	·	·
O=C(Nc1cccc(-c2cnc3ccccc3n2)c1)c1ccccc1	–	–	–	–	–	–	·	·
CC(C)C[C@H]1CN(CCCC[C@H]2CNC(=O)C(=O)N2Cc2ccccc2)C(=O)C(=O)N1CCC1CCCCC1	·	·	·	–	–	–	·	·
CC(C)N1CCCCC(NC(=O)c2c(F)cccc2F)C1=O (centres undefined)	·	·	·	–	–	·	·	·
CC(C)C(C#CC1CC1)N(Cc1ccc2c(c1)OCO2)C(N)=NC(=O)/C=C/c1ccccc1 (centres undefined)	·	·	·	–	–	·	·	·
Cc1cc(N)n(-c2ccccc2C)n1	–	–	–	–	–	–	·	·
COc1ccc(Cn2ccc3ccc(-c4ccc5ccn(Cc6ccc(F)cc6)c5c4)cc32)cc1	·	·	·	–	–	·	·	·
CCOC(=O)c1c(C)sc2c1N(C(C)=O)c1cc(Cl)ccc1S2	–	–	–	–	–	–	·	·
COP(=O)(O)C(Cc1ccccc1)NC(=O)OCc1ccccc1 (centres undefined)	·	·	·	–	–	·	·	·
Nc1ccnc(Oc2ccc(F)cc2)c1	–	–	–	–	17.7	–	–	–
O=C(CSc1ccccn1)Nc1ccc2c(c1)OCCO2	–	–	–	–	8.4	–	8.4	11.8
CCCCOc1ccc(CC2CCC(=O)NC2=O)cc1 (centres undefined)	–	–	–	–	–	–	·	·
Cc1ccc(S(=O)(=O)Cn2nnnc2C(CC(C)C)N2CCN(c3ccccc3)CC2)cc1 (centres undefined)	–	–	–	–	–	–	·	·
O=C1c2cccc3c([N+](=O)[O-])ccc(c23)C(=O)N1c1ccccn1	–	–	–	–	14	–	–	6.5
O=[N+]([O-])c1cc(Cl)ccc1NCCNS(=O)(=O)c1ccccc1	–	–	–	–	16.2	–	–	–
CC1CCc2c(sc(NC(=O)CSc3nnc(-c4ccccc4)o3)c2C#N)C1 (centres undefined)	–	–	–	–	9.9	–	–	–
Cc1onc(-c2c(F)cccc2Cl)c1C(=O)NC(=S)NC1CCS(=O)(=O)C1 (centres undefined)	–	–	–	–	15.5	–	–	–
O=C(CN1CCNCC1)N1CCOCC1	·	·	–	·	·	·	·	·
O=C(Nc1ccc(Cl)cc1)Nc1ccc2c(c1)OCO2	–	–	–	–	9.0	–	–	11.2
CCN1CC(c2ccccc2)C(c2ccc(Cl)cc2)=N1 (centres undefined)	–	–	–	–	8.3	–	–	–
CC(C)(C)[C@H]1COC(=O)[C@H](NC(=O)OCC2c3ccccc3-c3ccccc32)C/C=C\C[C@@H](CC(=O)N[C@H](CO)Cc2ccccc2)C(=O)N1	–	–	–	–	–	–	·	·
CCN(CC)S(=O)(=O)c1cccc(NC(=O)c2cncc(Br)c2)c1	–	–	–	–	–	–	·	·
Cc1ccc(N2Cc3ccccc3OC(C)C2=O)cc1 (centres undefined)	–	–	–	–	–	–	·	·
COc1cc(Cl)ccc1OCc1cc(C(=O)N(C)C2CCOC2)no1 (centres undefined)	–	–	–	–	8.7	–	–	–
COc1ccccc1-c1nn2c(-c3ccco3)nnc2s1	–	–	–	–	14.6	–	26.3	10.4
O=C(N/N=C/c1cn(-c2ccccc2)nc1-c1ccc(F)cc1)c1ccc(Br)o1	–	–	–	–	–	–	·	·
CC1(c2ccc3ccccc3c2)NC(=O)N(CC(=O)NCc2cccs2)C1=O (centres undefined)	–	–	–	–	9.6	–	–	–
